Experimental findings from PubChem BioAssay (Tox21) are described below.

Where “and” joins values, the source holds several entries; their conditions need not be identical. Equal values may be shown once. Results filed as inconclusive are left out. Some structures have more than one record in an assay (separate samples or runs), and their calls can disagree. Calls of active or inactive are those of the source. Calls follow the shape of the dose curve; as a rule, active = well fitted curve in the direction sought with a large enough effect in the repeat runs; inconclusive = weak or mixed curves; inactive = no such curve, though single readings can be large; an effect the other way counts as inactive or inconclusive.

Experiment [1] can be described thus: A CellTox Green Cytotoxicity Assay to monitor cytotoxicity in HEK293 cells - 40 hour (AID 1224871). Also: nearly all actives have a fitted effect of over 45% in size. Also: potency is read from the fitted curve at half-maximal effect. In short, it runs like this: (§1)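 Cytotoxicity was tracked continuously in HEK293 cells by a DNA-binding dye excluded from viable cells. Compounds were transferred in DMSO 5 h after seeding; fluorescence was recorded at intervals up to 40 h.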
A short description of experiment [2]: qHTS RealTime-Glo MT Cell Viability Assay in HEK293 cells - 16 hour (AID 1224872). Also: nearly all actives have a fitted effect of over 50% in size. Also: potency is read from the fitted curve at half-maximal effect. In short, it runs like this: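 HEK293 cells seeded with NanoLuc/prosubstrate reagent, rested 5 h at 37 C, then dosed and kept at 37 C up to 40 h. Nonlytic real-time luminescence from viable cells read at 0, 8, 16, 24, 32 and 40 h.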
Experiment [3] in a line: qHTS RealTime-Glo MT Cell Viability Assay in HepG2 cells - 8 hour (AID 1224873). Also: nearly all actives have a fitted effect of over 55% in size. Also: potency is read from the fitted curve at half-maximal effect. The method, boiled down:
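Real-time viability: cells seeded at 600 per well together with NanoLuc and cell-permeant prosubstrate, compounds added after 5 h incubation. Luminescence tracked at 0, 8, 16, 24, 32 and 40 h of exposure.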
Background: In qHTS, concentration-response curves come from the screen itself.

Experiment [4] in a line: qHTS RealTime-Glo MT Cell Viability Assay in HEK293 cells - 40 hour (AID 1224874). Also: nearly all actives have a fitted effect of over 50% in size. Also: potency is read from the fitted curve at half-maximal effect. Conditions: RealTime-Glo luminescence; max response: stronger effect = lower value. The method, boiled down: (§2)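 Nonlytic bioluminescent viability monitoring. HEK293 at 600 cells/well with reagent; 5 h settle; compound transfer by pintool; plates held at 37 C and read at set time points.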
The nature of experiment [5]: A CellTox Green Cytotoxicity Assay to monitor cytotoxicity in HEK293 cells - 24 hour (AID 1224875). Also: nearly all actives have a fitted effect of over 45% in size. Also: potency is read from the fitted curve at half-maximal effect. In short, it runs like this: as §1
A short description of experiment [6]: A CellTox Green Cytotoxicity Assay to monitor cytotoxicity in HepG2 cells - 16 hour (AID 1224876). Also: nearly all actives have a fitted effect of over 45% in size. Also: potency is read from the fitted curve at half-maximal effect. In short, it runs like this: (§3)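 Real-time, homogeneous cytotoxicity readout: dead-cell DNA staining by CellTox Green in HepG2 monolayers, fluorescence measured at timed intervals up to 40 h of continuous compound exposure.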
The nature of experiment [7]: qHTS RealTime-Glo MT Cell Viability Assay in HepG2 cells - 32 hour (AID 1224877). Also: nearly all actives have a fitted effect of over 55% in size. Also: potency is read from the fitted curve at half-maximal effect. In short, it runs like this: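 HepG2 cells (600/well) were dispensed with RealTime-Glo reagents, incubated 5 h at 37 °C, then treated with compounds in DMSO for up to 40 h. Nonlytic NanoLuc luminescence reflecting viable cells was read at each stated time point.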
Experiment [8] can be described thus: A CellTox Green Cytotoxicity Assay to monitor cytotoxicity in HepG2 cells - 24 hour (AID 1224878). Also: nearly all actives have a fitted effect of over 45% in size. Also: potency is read from the fitted curve at half-maximal effect. The method, boiled down:
as §3

The nature of experiment [9]: A CellTox Green Cytotoxicity Assay to monitor cytotoxicity in HepG2 cells - 40 hour (AID 1224879). Also: nearly all actives have a fitted effect of over 40% in size. Also: potency is read from the fitted curve at half-maximal effect. In short, it runs like this:
as §3

Experiment [10] can be described thus: qHTS RealTime-Glo MT Cell Viability Assay in HEK293 cells - 0 hour (AID 1224880). The method, boiled down:
as §2
% is scaled to controls: 0 for no effect and ±100 for the full control effect.

With `CC1CC(=O)O1` (stereo unspecified), the Potency entry in experiment [1], in [2], in experiment [3], in experiment [5], in experiment [6] and in experiment [7] was “inactive” throughout. In addition, the Potency result in experiment [8], in experiment [9] and in experiment [10] was “inactive” in each case. In [4], the max response was 4.47% (inactive) and -6.16% (inactive).
For the compound `O=NN(c1ccccc1)c1ccccc1`, the Potency result in [1], in experiment [2], in experiment [3], in [5], in experiment [6] and in experiment [7] was “inactive” in each case. In addition, the Potency entry in experiment [8], in experiment [9] and in experiment [10] was “inactive” each time. In experiment [4], the max response is 1.85% (inactive) and 24% (inactive).
As to `O=NN1CCOCC1`, the Potency entry in experiment [1], in experiment [3], in experiment [5], in [6], in experiment [7] and in experiment [9] was “inactive” in each case. For the same compound, in experiment [10], the Potency result was “inactive”. Moreover, the Potency result in [2] was “inactive and 3.47 µM (active)”; in experiment [4], 1.95 µM (active). Also, the max response in experiment [4] is -0.852% (inactive).
Take `Cc1ccc([N+](=O)[O-])cc1`: the Potency result in [1], in experiment [2], in [3], in [5], in experiment [6] and in [7] was “inactive” in each case. Moreover, the Potency result in experiment [8], in [9] and in experiment [10] was “inactive” in each case. Besides, in [4], the max response is 7.21% (inactive) and 12.5% (inactive).
Take `O=[N+]([O-])c1ccc(Nc2ccccc2)cc1`: the Potency result in experiment [1], in [3], in [5], in [6], in experiment [7] and in [9] was “inactive” throughout. Further, in experiment [10], the Potency entry was “inactive”. The Potency in experiment [2] was 27.8 µM (active); in experiment [4] it was 27.8 µM (active) and 21.9 µM (active).
`N#CCCCCC#N`: the Potency entry in experiment [1], in experiment [2], in [3], in [5], in experiment [6] and in experiment [7] was “inactive” in each case. The Potency result in [9] and in experiment [10] was “inactive” in each case. In addition, in experiment [4], the max response was 1.71% (inactive) and 10.7% (inactive).
`N#Cc1cccnc1`: the Potency result in [1], in [2], in experiment [3], in experiment [5], in [6] and in [7] was “inactive” each time. For the same compound, the Potency entry in experiment [8], in [9] and in [10] was “inactive” each time. Also, the max response in experiment [4] was -3.64% (inactive) and -3.39% (inactive).
For the compound `O=[N+]([O-])c1ccc(Cl)c([N+](=O)[O-])c1`, the Potency is 14 µM (active) and 19.5 µM (active) in [1]; 11.1 µM (active) and 12.3 µM (active) in experiment [2]; 24.9 µM (active) and 15.5 µM (active) in [3]; 9.92 µM (active) and 12.3 µM (active) in experiment [4]; 39.5 µM (active) in experiment [5]; 39.5 µM (active) and 54.9 µM (active) in experiment [6]. Moreover, the Potency is 35.2 µM (active) and 17.4 µM (active) in experiment [7]; 35.2 µM (active) and 49 µM (active) in experiment [8]; 39.5 µM (active) and 24.5 µM (active) in experiment [9]. Further, the Potency result in experiment [10] is “inactive”.
For the compound `C=C(C)C#N`, the Potency entry in experiment [1], in [3], in experiment [5], in experiment [6], in experiment [7] and in experiment [8] was “inactive” in each case. The Potency entry in [9] and in experiment [10] was “inactive” each time. For the same compound, the Potency entry in experiment [2] is “inactive and 21.9 µM (active)”; in [4], 5.49 µM (active). For the same compound, in [4], the max response is 3.27% (inactive).
As to `Cl`, the Potency result in experiment [1], in [2], in experiment [3], in experiment [5], in experiment [6] and in [7] was “inactive” in each case. In addition, the Potency entry in [8], in experiment [9] and in [10] was “inactive” in each case. Moreover, the max response in experiment [4] is 0.872% (inactive) and 8.14% (inactive).
`Oc1ccc(Cl)cc1Cl`: the Potency result in experiment [1], in experiment [2], in experiment [3], in experiment [5], in [6] and in experiment [7] was “inactive” throughout. In addition, the Potency result in experiment [8], in experiment [9] and in experiment [10] was “inactive” each time. Moreover, the max response in experiment [4] was 3.11% (inactive).
For the compound `CCOP(=S)(OCC)SCSC(C)(C)C`, the Potency result in experiment [1], in [2], in experiment [3], in experiment [5], in [6] and in experiment [7] was “inactive” each time. Moreover, the Potency entry in experiment [8], in [9] and in [10] was “inactive” in each case. For the same compound, the max response in experiment [4] was 5.63% (inactive) and -1.38% (inactive).
With `CCC[CH2][Sn]([Cl])([Cl])[CH2]CCC`, the Potency is 351 nM (active) and 490 nM (active) in [1]; 198 nM (active) and 174 nM (active) in experiment [2]; 7.86 µM (active) and 8.71 µM (active) in [3]; 88.2 nM (active) and 110 nM (active) in [4]; 556 nM (active) and 2.19 µM (active) in [5]; 2.22 µM (active) and 1.74 µM (active) in experiment [6]. Further, the Potency is 222 nM (active) and 155 nM (active) in experiment [7]; 442 nM (active) and 436 nM (active) in experiment [8]; 313 nM (active) and 309 nM (active) in experiment [9]. The Potency entry in [10] is “inactive”.
For the compound `CCOS(=O)(=O)OCC`, the Potency result in experiment [1], in experiment [2], in experiment [3], in experiment [5], in experiment [6] and in experiment [7] was “inactive” in each case. Besides, the Potency result in experiment [9] and in [10] was “inactive” in each case. The max response in [4] is 6.05% (inactive).
Turning to `CCOP(=O)(OCC)OCC`, the Potency entry in experiment [1], in [2], in experiment [3], in experiment [5], in [6] and in experiment [7] was “inactive” each time. In addition, the Potency entry in experiment [8], in experiment [9] and in experiment [10] was “inactive” in each case. Besides, in experiment [4], the max response is 0.385% (inactive) and 0.0295% (inactive).
Regarding `Brc1ccc(Br)cc1`, the Potency result in experiment [1], in experiment [2], in experiment [3], in experiment [5], in experiment [6] and in [7] was “inactive” in each case. The Potency entry in experiment [9] and in experiment [10] was “inactive” throughout. Also, in experiment [4], the max response was 1.04% (inactive) and 3.61% (inactive).
As for `Cc1cc(Cl)ccc1N=CN(C)C`, the Potency result in experiment [1], in [2], in experiment [3], in experiment [5], in experiment [6] and in experiment [7] was “inactive” each time. Also, the Potency entry in [9] and in [10] was “inactive” each time. The max response in experiment [4] is 2.7% (inactive) and 1.16% (inactive).
